# Measured values reported in PubChem BioAssay AID652257 (The Scripps Research Institute Molecular Screening Center, 2013).
# About 4,800 (1.3%) of roughly 370,000 compounds were called active.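 The calls were made as follows: active = inhibition above about 21% made by adding two undisclosed values (limit read from the data); inactive = the rest.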 The entries come from a sample that favours actives as a whole.
# Biological target: Protein arginine N-methyltransferase 1 (Homo sapiens) (UniProt Q99873)
# Sequence (Q99873 whole entry, looked up): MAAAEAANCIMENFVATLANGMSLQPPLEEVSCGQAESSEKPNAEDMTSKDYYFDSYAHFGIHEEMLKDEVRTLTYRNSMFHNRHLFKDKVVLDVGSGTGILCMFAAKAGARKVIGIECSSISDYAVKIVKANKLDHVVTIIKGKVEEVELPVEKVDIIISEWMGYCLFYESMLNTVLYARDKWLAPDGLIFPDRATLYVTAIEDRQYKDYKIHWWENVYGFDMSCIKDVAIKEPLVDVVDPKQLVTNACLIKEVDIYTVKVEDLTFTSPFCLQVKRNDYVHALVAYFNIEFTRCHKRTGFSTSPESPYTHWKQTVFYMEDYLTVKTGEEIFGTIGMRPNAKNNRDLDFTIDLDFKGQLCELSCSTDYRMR
# Test: PRMT1 methyltransferase inhibitors, primary screen, biochemical, fluorescence polarization (AID 652257)
# Conditions: recombinant PRMT1, activity-based probe fluorescence polarization; at 2.79 µM; stronger effect = higher value
row,Structure (SMILES),inhibition
1,Cc1cc(=O)[nH]c(SCC(=O)Nc2ccc(F)cc2F)n1,-0.33% (inactive)
2,COc1cccc(-c2nn(-c3ccccc3)cc2/C=C(\C#N)C(=O)NCCCn2ccnc2)c1,-2.79% (inactive)
3,COc1ccccc1C1C(C#N)=C(N)Oc2c1c(-c1ccccc1)nn2-c1ccccc1 (configuration not stated),5.44% (inactive)
4,O=C(OC12CCCN(C1)/C(=C/c1ccccc1)C2)c1ccco1 (configuration not stated),-3.75% (inactive)
5,O=C(OCC#CCSc1nnc(-c2ccco2)o1)c1ccc(F)cc1,-2.56% (inactive)
6,O=C(COC(=O)c1c(Cl)cccc1Cl)Nc1cccc(S(=O)(=O)NC2=NCCCCC2)c1,-1.88% (inactive)
7,CC(C)CNc1cccc2c1S(=O)(=O)N(Cc1cn(Cc3ccccc3C(F)(F)F)nn1)Cc1ccccc1O2,2.58% (inactive)
8,CN(CCO)c1cccc2c1S(=O)(=O)N(Cc1cn(Cc3ccc(C(F)(F)F)cc3)nn1)Cc1ccccc1O2,4.68% (inactive)
9,O=C(NC1CCC1)c1ccc(C#CC2CC2)cn1,-0.43% (inactive)
10,COc1cc(C2C(C(=O)c3ccco3)=C(O)C(=O)N2c2cc(C)on2)ccc1OCc1ccccc1 (configuration not stated),4.72% (inactive)
11,CCOC(=O)C1(Cc2cccc(OC)c2)CCCN(C(=O)CCSC)C1 (configuration not stated),2.68% (inactive)
12,S=c1[nH]nc2c3c4c(sc3ncn12)CCCC4,40.6% (active)
13,Cc1cc(C)cc(NC(=O)N2CCC(N(C)CCC(C)C)CC2)c1,-0.26% (inactive)
14,O=C(NCCCc1ccccc1)[C@H](Cc1ccccc1)NC1(C(=O)NCCc2c[nH]c3ccccc23)CCC1,4.62% (inactive)
15,O=C(NC1CCCC1)C1CSCCS(=O)(=O)N1Cc1ccccc1 (configuration not stated),-0.44% (inactive)
16,COC[C@@H]1CCCN1c1ccc2c(c1)O[C@H](C)CCN(C1CC1)S2(=O)=O,-6.48% (inactive)
17,Cc1ccc(OCC(=O)Nc2ccc(C(=O)O)cc2NC(=O)COc2ccc(C)c(C)c2)cc1C,-0.54% (inactive)
18,C=CCN1C(=O)[C@@H](CC(=O)NCC2CCCCC2)[C@]2(C(=O)OC)CCCCC=C12,-0.92% (inactive)
19,Fc1ccc(COc2cccc(-c3n[nH]c(=S)o3)c2)cc1,31.7% (active)

row,Structure (SMILES),inhibition
1,COC(=O)C[C@@H]1CC[C@@H]2[C@@H](COc3ccc(NC(=O)Nc4ccc(F)c(F)c4)cc3C(=O)N2C)O1,-0.15% (inactive)
2,COc1ccc(CN2CCN(Cc3cn(C)nc3-c3ccccc3)CC2CCO)c(C)c1C (configuration not stated),0.32% (inactive)
3,Cc1ccccc1CS(=O)(=O)Cc1ccc(C(=O)Nc2ccc(Cl)cc2)o1,5.39% (inactive)
4,CCOC(=O)Cc1csc(SCC(=O)Nc2ccc(C)cc2F)n1,1.96% (inactive)
5,CN(C)C(CNC(=O)c1cccc(S(=O)(=O)N2CCc3ccccc3C2)c1)c1ccccc1 (configuration not stated),2.65% (inactive)
6,COC(=O)C[C@H]1CC[C@H]2[C@H](COc3ccc(NC(=O)C4CC4)cc3C(=O)N2C)O1,1.52% (inactive)
7,C[C@@H](NC(=O)c1ccccc1OCC(=O)Nc1ccc(I)cc1)C(=O)N(C)Cc1ccccc1,-0.05% (inactive)
8,CC(C)[C@@H](C)/C=C/[C@@H](C)[C@H]1CC[C@@H]2[C@]1(C)CCC1[C@]23C=C[C@]2(C[C@@H](O)CC[C@]12C)N(c1ccc([N+](=O)[O-])cn1)O3 (some centres not stated),1.5% (inactive)
9,c1ccc(C2CNCc3c2ccc2ccccc32)cc1 (configuration not stated),2.21% (inactive)
10,CC1CCc2c(nc3ncnn3c2Nc2ccc(OC(F)(F)F)cc2)C1 (configuration not stated),0.92% (inactive)
11,CN(C)c1ccc(Nc2c3c4c(cccc4n(C)c2=O)C(=O)c2ccccc2-3)cc1,56.4% (active)
12,COc1ccccc1NC(=O)/C=C/C(N)=O,62.4% (active)
13,COc1ccc(C2CC(c3cccs3)=Nc3ccccc3S2)cc1OC (configuration not stated),63.7% (active)
14,COc1ccccc1-n1c(SCC(=O)Nc2ccc(Cl)cc2)nc(O)c(Cc2ccccc2)c1=O,34.5% (active)
15,CC(=NNC(=S)N1CCCCCC1)c1ccccn1,25.4% (active)
16,CC1CCN(C(=S)c2ccc(-c3ccc(Cl)cc3Cl)o2)CC1,31.8% (active)
17,NC(=O)c1ncn([C@@H]2O[C@H](CNCc3cnc(N4CCOCC4)s3)[C@@H](O)[C@H]2O)n1,-0.65% (inactive)
18,O=C(NCCc1ccc(Cl)cc1Cl)c1cc([N+](=O)[O-])c[nH]c1=O,-1.63% (inactive)
19,Cc1ccccc1N1CC(C(=O)Nc2nnc(SCCC3OCCO3)s2)CC1=O (configuration not stated),5.12% (inactive)

row,Structure (SMILES),inhibition
1,Cc1ccc(Cn2c(C)nc3c(c2=O)c2nc4ccccc4nc2n3Cc2ccco2)cc1,24.6% (active)
2,COC(=O)C1CN(CC(C)C)CCS(=O)(=O)N1Cc1ccc(F)cc1 (configuration not stated),1.47% (inactive)
3,CCc1ccccc1NC(=O)CSc1nnc(-c2cccs2)o1,-1.47% (inactive)
4,CN(C)C(CNC(=O)CCCOc1ccccc1)c1ccco1 (configuration not stated),-0.86% (inactive)
5,CN(C)c1ccc(CNC(=O)CN2C(=O)COc3ccc(S(=O)(=O)N4CCCC4)cc32)cc1,-4.13% (inactive)
6,COC(=O)[C@]12C[C@H](CC(=O)NCc3cccs3)C(=O)N(CCc3ccc(OC)c(OC)c3)C1=C[C@H](C(C)C)O[C@@H]2C1CC1,-1.28% (inactive)
7,C=CCN1C(=O)[C@@H](CC(=O)NCCCCc2ccccc2)[C@]2(C(=O)OCC)CCCCC/C=C/12,1.83% (inactive)
8,O=C(Nc1c(-c2ccccc2)nc2c(Br)cc(Br)cn12)c1ccco1,0.75% (inactive)
9,COc1ccc(CCN2CNc3c(c(=O)n(C)c(=O)n3C)C2)cc1OC,5.09% (inactive)
10,O=C(CSc1nc2sc3c(c2c(=O)n1-c1ccccc1)CCCC3)NN=Cc1ccc(OCc2ccccc2)cc1,0.97% (inactive)
11,Cc1cccc(N2CCN(C(=O)/C=C/c3ccco3)CC2)c1C,29.9% (active)
12,CC(CCN1CCC(C(O)(c2ccccc2)c2ccccc2)CC1)Oc1ccc(C(F)(F)F)cc1 (configuration not stated),0.57% (inactive)
13,CC(C)=C1C2CCC1C1C(=O)N(NC(=O)c3ccco3)C(=O)C21 (configuration not stated),-2.54% (inactive)
14,Cc1cccc(NC(=O)c2cc3c(C)nn(-c4ccccc4)c3s2)c1,-4.86% (inactive)
15,CN1C(=O)C(Br)(Br)CC1c1cccnc1 (configuration not stated),1.18% (inactive)
16,Cc1ccccc1-n1c(SCC(=O)Nc2cccc3ccccc23)nc(O)cc1=O,27.6% (active)
17,COC(=O)c1cccc(Cn2ccc3ccc(-c4ccc5ccn(C(=O)c6ccccc6C)c5c4)cc32)c1,1.92% (inactive)
18,Cc1ccc(CN(C)C[C@@H]2OCc3cnnn3CCCC(=O)N([C@@H](C)CO)C[C@H]2C)cc1,-5.16% (inactive)
19,Cc1cc(/C=N/Nc2ccc([N+](=O)[O-])cn2)c(C)n1-c1cccc(C(=O)O)c1,23.6% (active)
